# High-throughput results from PubChem BioAssay.
# Pf growth 48h – inhibits P. falciparum growth in the first generation, 48 h; P. falciparum luciferase growth in erythrocytes, 48 h; Potency, µM (titrated, usually from 28.7 µM), for the others: at the top dose activity change, negative = inhibition, usual class: inhibitors; 5.9% of 310,000 active; AID 504832
#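 Compounds are pin-transferred into medium, infected erythrocytes (2% hematocrit, 0.1% parasitemia final) are added, and plates sit one parasite generation at 37 C in 5% CO2. Detection reagent is then added and luminescence measured.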
# Pf growth 96h – P. falciparum growth inhibition at 96 hours; P. falciparum luciferase reporter growth, 96 h; AID 504834; 6.9% of 320,000 active; Potency, µM (series often up to 28.7 µM), without a hit: at the top dose activity change, negative = inhibition, most hits filed as inhibitors
#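 Two-generation exposure (96 h) targets delayed-death phenotype. Reporter parasites carrying integrated firefly luciferase, in red cells at 2% hematocrit and 0.05% parasitemia final, kept at 37 C, 5% CO2; luminescence loss indicates inhibition.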
# AMA1 RON2 block – inhibitors of Plasmodium falciparum AMA1-RON2 interaction; AlphaScreen AMA1-biotinylated RON2 peptide binding; Potency, µM (titrated, usually from 58.2 µM), without a hit: at the highest dose activity change, negative = inhibition, actives largely listed as inhibitors; 0.2% of 360,000 active; AID 720542;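 further: 0% = vehicle wells and -100% = peptide control; nearly all actives have a fitted effect of over 45% in size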
#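 AMA1 (3D7) with his tag at 25 nM final met compounds first, then biotinylated RON2 peptide at 25 nM; detection used donor plus acceptor beads, 10 µg/mL apiece, read by AlphaScreen after 30 min at room temperature.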
# HCV inhibitor – inhibitors of hepatitis C virus infection. Potency, µM (highest dose often 41.8 µM), for inactives: at the top dose activity change, negative = inhibition, most hits filed as inhibitors. 3.4% of 340,000 active. Huh7.5.1 HCVcc-Cre infection, luciferase reporter, 44 h. AID 651820
#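 Reporter virus HCVcc-Cre (~0.5 moi) infects cells exposed to compound; seeding density 1,000 cells/well with 4 h settling beforehand. Luminescence, 15 sec read, taken 44 h post-infection following a 15 min RT substrate incubation.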
# The depositor's hits bear a star; ? = inconclusive; / = not tested or not shown; [ ] = dose if it differs, or a comment. Compounds with a hit are over-represented: about 11% of the library has one in this group of screens. The call rests on the fitted dose curve; in most records, active means well fitted curve in the direction sought with a large enough effect; inconclusive means small, poorly fitted or top-dose-only effect, or another doubt; inactive means no such curve, though single readings can be large; an effect the other way counts as inactive or inconclusive. Unless noted, on the % scale 0 is the no-effect control and ±100 the full control effect; potency means the concentration at half of the fitted maximal effect.
SMILES,Pf growth 48h,Pf growth 96h,AMA1 RON2 block,HCV inhibitor
O=C(NNS(=O)(=O)c1ccc(F)cc1F)c1csc(-c2cccnc2)n1,0%,?,-13%,-3%
Cc1ccc(NC(=O)Nc2cccc([N+](=O)[O-])c2)cc1F,12%,?,5%,11µM*
CC1(C)Cc2cccc(OCC(=O)OCC(=O)Nc3cccc(S(N)(=O)=O)c3)c2O1,-6%,-8%,-1%,15%
CCSc1nnc(NC(=O)CN2C(=O)NC3(CCCC3)C2=O)s1,6%,19%,-7%,-3%
COC(=O)c1ccc(NC(=O)C(OC)c2ccccc2)cc1 (stereo not given),-4%,2%,-6%,3%
Cn1c(CNC(=O)CNC(=O)c2ccccc2F)cc(=O)n(C)c1=O,30%,48%,-12%,18%
N#Cc1c(-c2ccccc2)nc(SCC(=O)N(c2ccccc2)c2ccccc2)[nH]c1=O,8%,13µM*,24%,0%
Cc1nn2c3c(cnc2c1-c1ccccc1)C(=O)CC(c1ccco1)C3 (stereo not given),1.5µM*,/,20%,-14%
CCC1CCCCN1C(=O)COc1ccc2c(c1)OCO2 (stereo not given),16%,?,11%,6%
COc1ccc(CNC(=O)C2CCN(S(=O)(=O)c3ccc4c(c3)CC(C)N4C(=O)C3CC3)CC2)cc1 (stereo not given),?,15µM*,-2%,?
CCOC(=O)N1CCC(N2CCCC(CO)(Cc3cccc(OC)c3)C2)CC1 (stereo not given),?,3.3µM*,-9%,-2%
COc1ccc(C(=O)N2CCCCCC2)cc1OC1CCN(C(C)=O)CC1,37%,10µM*,10%,/
CC(=O)Nc1nc(-c2ccccc2)nc(C)c1C(C)=O,21%,1.9µM*,-1%,7%
O=C(N/N=C/c1sc(N2CCOCC2)nc1-c1ccccc1)c1ccccc1O,5.2µM*,1.9µM*,70%,?
CC(C)NC(=O)N(C)C[C@@H]1OCc2cn(nn2)CCCC(=O)N([C@H](C)CO)C[C@H]1C,/,/,-8%,/
COc1cccc(NC(=O)CN(C)C(=O)c2ccc(NC(=O)CC3SC(N4CCCC4)=NC3=O)cc2)c1 (stereo not given),/,/,-7%,6%
CCCn1cnnc1CNC(=O)[C@H]1O[C@@H](n2cnc3c(N)ncnc32)[C@H](O)[C@@H]1O,/,/,2%,/
COc1cccc(Nc2nc(-c3ccccc3)nc3ccccc23)c1,0%,8%,7%,10µM*
O=C1N/C(=N\N=C\c2cccnc2)SC1Cc1ccc(SC(F)F)cc1 (stereo not given),3.3µM*,/,77%,?
COc1ccc(-c2cc(=O)oc3cc(OCC(=O)NCC4CCC(C(=O)O)CC4)ccc23)cc1 (stereo not given),-16%,-94%,17%,21%
CCOC(=O)c1c(NC(=O)Cn2cnc([N+](=O)[O-])n2)sc(C)c1C,-9%,119%,-4%,-28%
Cn1c2ccccc2c2nnc(SCC(=O)NCc3ccoc3)nc21,1%,-8%,0%,17%
CCOc1ccc(NC(=O)c2cccc(OC(=S)N3CCC(C)CC3)c2)cc1,?,12µM*,4%,-7%
CS(=O)(=O)N(CC(=O)Nc1ccccc1Sc1ccccc1)c1cccc(Br)c1,13µM*,?,-1%,?
CCOC(=O)[C@@H]1[C@H]2COc3ccc(Br)cc3[C@@H]2N2C(=O)N(c3ccc(Cl)cc3)C(=O)[C@]12C,/,/,-4%,-2%
SMILES,Pf growth 48h,Pf growth 96h,AMA1 RON2 block,HCV inhibitor
Cc1ccc(S(=O)(=O)N2CCN(C(=O)N3CCOCC3)C2C(C)C)cc1 (stereo not given),-18%,12µM*,16%,17%
CCN(CC)S(=O)(=O)c1ccc2[nH]c(=O)cc(C(=O)Nc3ccc(C)c(S(=O)(=O)N(CC)CC)c3)c2c1,?,?,-1%,?
CC1(C(=O)N2CC3(CC(c4cccc(NC(=O)COc5ccc(Cl)cc5)c4)=NO3)C[C@@H]2C(N)=O)CC1 (stereo not given in full),13µM*,?,4%,?
CCC(C)n1c(=O)c2sccc2n2c(CCCC(=O)N3CCC(C(N)=O)CC3)nnc12 (stereo not given),47%,0%,0%,13%
CCN1C(=O)[C@H]2[C@@H](c3ccc(-c4ccc(OC)cc4)cc3)N3CCC[C@@]3(C(=O)OC)[C@H]2C1=O,13µM*,?,-12%,?
COc1ccc2nc(NC(=O)CCN3C(=S)NC(C)(C)CC3C)sc2c1 (stereo not given),19%,0%,0%,-1%
CC1(C(=O)NCc2cccs2)Cc2c(-c3ccccc3)ccnc2O1 (stereo not given),/,/,7%,/
COc1cc(OC)cc(C(=O)NCCC(c2ccccc2)c2ccccc2)c1,?,?,6%,14µM*
CCCC/C(O)=N\S(=O)(=O)c1ccc(N=NN(C)C)cc1,-2%,9%,6%,15%
COc1ccccc1-c1cnc(C(O)c2ccc(Cl)cc2C)[nH]1 (stereo not given),/,/,-4%,/
Cc1ccccc1OCC(=O)Nc1cc(Cl)ccc1Oc1ccccc1,?,5.2µM*,1%,-2%
Cc1cc(C)c2nc(SCC(=O)NCCC3=CCCCC3)cc(C)c2c1,?,?,11%,22%
COc1cc(CC(NC(C)=O)C(=O)NC2CCN(C(=O)Nc3ccccc3C)CC2)cc(OC)c1 (stereo not given),14%,1.7µM*,-2%,-2%
CCOc1ccc(CCNC(=O)CSc2cc(=O)n(C)c3cc(Cl)ccc23)cc1OCC,18%,?,-19%,6%
Cc1csc2nc(O)c(C(=O)NCCCc3ccccc3)c(=O)n12,-1%,48%,77%,?
O=C1C(Cl)=C(Nc2cccc(O)c2)C(=O)N1Cc1ccccc1,-24%,4.7µM*,-26%,-1%
COC(=O)[C@@H](NS(=O)(=O)c1cc(Br)ccc1Br)C(C)C,/,/,-3%,/
Cn1c(-c2ccccc2)c(/C=N/NC(=O)c2cccnc2)c2ccccc21,-22%,?,5%,?
CN(C)Cc1c(O)ccc2c(-c3ccccc3)cc(=O)oc12,-9%,9.3µM*,-9%,0%
COC(=O)c1ccc(NC(=O)c2cc[n+]([O-])cc2)cc1,?,12%,0%,14%
CN(/N=C/c1ccc(O)cc1O)c1nc(-c2ccccc2)cc(-c2ccccc2)n1,9.3µM*,5.2µM*,-1%,?
Cc1ccc(C(=O)NCC2CCCN2S(=O)(=O)c2ccc(C)cc2)cc1 (stereo not given),?,10µM*,16%,-20%
CCOC(=O)c1c(CN2CCN(C)CC2)n(C)c2cc(Br)c(OC)cc12,15µM*,-25%,-15%,?
COc1ccc(/C=N/NC2=NCCCCC2)c(OC)c1,26%,0%,7%,20%
Cc1c(-c2ccccc2)c(-c2ccc(OCCN(C)C)cc2)n2ccccc12,/,/,-24%,?
Cc1nn(CC(C)C)c(Cl)c1C(=O)N(C)CC(=O)Nc1ccc(Cl)cc1,/,/,5%,/
